# Test results taken from the supplement of paper PMC6522484.
# ± gives the standard deviation of the averaged measurements.
# Key:
# DLD1 [1] = experiment: cell viability (CellTiter-Glo) relative to plate median (fraction of plate median); higher = more viable cells; conditions: 5 µM; treatment time 24 h; reporter: 7TFP
# How it was run: (§1)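 Per-well firefly luciferase or CellTiterGlo luminescence, normalised to the plate median, is what is reported. It was measured in colorectal cancer cells with stable lentiviral TCF/Wnt firefly luciferase reporters after a 24 h treatment with library compounds at a final 5 µM. The mean of two independent replicates is given.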
# HCT116 = experiment: as above; conditions: 5 µM; treatment time 24 h; reporter: TCF4/Wnt
# How it was run: as §1
# SW480 [2] = experiment: as above; conditions: 5 µM; treatment time 24 h; reporter: 7TFP
# How it was run: as §1
# DLD1 [3] = experiment: TCF/Wnt firefly luciferase reporter signal relative to plate median (fraction of plate median); higher = higher Wnt reporter signal; conditions: 5 µM; treatment time 24 h; reporter: 7TFP
# How it was run: as §1
# SW480 [4] = experiment: as above; conditions: 5 µM; treatment time 24 h; reporter: 7TFP
# How it was run: as §1
SMILES,cell viability (DLD1 [1]),cell viability (HCT116),cell viability (SW480 [2]),TCF/Wnt firefly luciferase reporter signal (DLD1 [3]),TCF/Wnt firefly luciferase reporter signal (SW480 [4])
O=C(CCc1ccc(O)cc1)c1c(O)cc(O)cc1O,0.974 ± 0.093,0.88 ± 0.047,0.933 ± 0.0042,0.75 ± 0.047,0.858 ± 0.037
N[C@@H](C(=O)O)[C@@H](O)[C@H](O)[C@H](O)CO,0.989 ± 0.073,0.95 ± 0.021,1.01 ± 0.02,1 ± 0.14,0.996 ± 0.034
O=C(/C=C/c1ccc(O)c(O)c1)O[C@H](Cc1ccc(O)c(O)c1)C(=O)O,1.04 ± 0.014,0.947 ± 0.09,0.998 ± 0.031,0.854 ± 0.015,0.934 ± 0.054
O=c1[nH]cnc2c1ncn2[C@@H]1O[C@H](CO)[C@@H](O)[C@H]1O,1.09 ± 0.085,1.05,0.976 ± 0.028,0.975 ± 0.093,0.969 ± 0.1
CCN1CCN(C(=O)N[C@@H](C(=O)N[C@@H]2C(=O)N3[C@@H]2SC(C)(C)[C@@H]3C(=O)O)c2ccccc2)C(=O)C1=O,0.994 ± 0.0085,0.993 ± 0.039,1.02 ± 0.039,1.05 ± 0.014,1.03 ± 0.086
CC(=O)O[C@]1(C(C)=O)CC[C@H]2[C@@H]3C[C@H](C)C4=CC(=O)CC[C@]4(C)[C@H]3CC[C@@]21C,1.03 ± 0.014,0.989 ± 0.0099,0.96 ± 0.018,0.971 ± 0.18,1 ± 0.035
CC(CCc1ccc(O)cc1)NCCc1ccc(O)c(O)c1 (stereo not given),1.01 ± 0.018,1.06 ± 0.18,1 ± 0.037,0.928 ± 0.058,1.02 ± 0.088
Cc1oc(C(C)O)c2c1C(=O)c1c(O)cccc1C2=O (stereo not given) [Bhimamycin A],1.14 ± 0.014,0.958 ± 0.06,1.23 ± 0.13,0.9925 ± 0.0092,1.07 ± 0.042
CC(C)C(=O)Nc1ccc([N+](=O)[O-])c(C(F)(F)F)c1,1.055 ± 0.0071,0.984 ± 0.037,1.02 ± 0.029,0.924 ± 0.047,0.9955 ± 0.0064
O=C(O)c1cc(O)ccc1O,0.954 ± 0.0099,0.999 ± 0.059,1.005 ± 0.0071,1.04 ± 0.069,1.09
Oc1c(Cl)cc(Cl)cc1Sc1cc(Cl)cc(Cl)c1O,1.03 ± 0.058,1.01 ± 0.022,0.99 ± 0.043,0.979 ± 0.059,0.959 ± 0.048
CC(=O)Oc1ccc(C(c2ccc(OC(C)=O)cc2)c2ccccn2)cc1,0.806 ± 0.057,0.931 ± 0.15,1.1 ± 0.092,0.65 ± 0.098,1.03 ± 0.085
CC(C)NCC(O)COc1ccc(COCCOC(C)C)cc1 (stereo not given),0.948 ± 0.017,0.99 ± 0.0057,0.933 ± 0.0028,1.03 ± 0.042,0.964 ± 0.066
COc1ccc2cc([C@H](C)CO)ccc2c1,0.939 ± 0.0028,0.862 ± 0.17,0.9375 ± 0.0021,1.11 ± 0.035,1.04 ± 0.05
CCOC(N)=O,1.01 ± 0.021,1.04 ± 0.16,0.949 ± 0.018,1.035 ± 0.0071,0.982 ± 0.054
C=C1CCC2C(CC2(C)C)C(=C)CC/C1=N/O (stereo not given),1.03 ± 0.035,1.02 ± 0.11,1 ± 0.023,1.095 ± 0.0071,0.907 ± 0.037
Cc1cc(C(C)(C)C)c(O)c(C)c1CC1=NCCN1,0.977 ± 0.047,0.895 ± 0.016,0.972 ± 0.035,1.15 ± 0.13,1.065 ± 0.0071
CC(C)C[C@@H]1NC(=O)[C@H](CCCN)NC(=O)[C@H](C(C)C)NC(=O)[C@H](Cc2ccc(O)cc2)N[C@@H](CCC(=O)O)C(=O)N[C@@H](CC(N)=O)C(=O)[C@@H](Cc2ccccc2)NC(=O)[C@H](Cc2ccccc2)NC(=O)[C@@H]2CCCN2C(=O)[C@@H](Cc2ccccc2)NC1=O,0.894 ± 0.091,0.71 ± 0.072,0.486 ± 0.082,0.685 ± 0.041,0.469 ± 0.1
CC(c1cc2ccccc2s1)N(O)C(N)=O (stereo not given),1.03 ± 0.067,1.02 ± 0.057,1.05 ± 0.035,1.13 ± 0.014,0.946 ± 0.074
Nc1nc2[nH]cnc2c(=S)[nH]1,0.706 ± 0.016,0.761 ± 0.037,0.828 ± 0.11,0.752 ± 0.033,0.799 ± 0.025
Cn1c(=O)[nH]c(=O)c2[nH]cnc21,0.955 ± 0.026,0.8635 ± 0.0064,0.967 ± 0.032,1.09 ± 0.17,1.16 ± 0.042
Clc1ccc(COC(Cn2ccnc2)c2ccc(Cl)cc2Cl)cc1 (stereo not given),0.944 ± 0.11,0.972 ± 0.0085,0.99 ± 0.029,0.936 ± 0.13,1.03 ± 0.074
CC(=O)O[C@@H]1CC2C(C)(CC[C@H](O)C2(C)C)C2CC[C@]3(C)C(=CC(=O)O[C@H]3c3ccoc3)C21C (stereo partly drawn) [3beta-HYDROXYDEOXODIHYDRODEOXYGEDUNIN],1 ± 0.028,0.963 ± 0.081,1.02 ± 0.028,1.15 ± 0.12,1.12 ± 0.014
CC(=O)O[C@H]1CC[C@]2(C)[C@H]3C(=O)C=C4[C@@H]5[C@@H](C)[C@H](C)CC[C@]5(C(=O)O)CC[C@@]4(C)[C@]3(C)CC[C@H]2C1(C)C,1.005 ± 0.0071,1.05,0.993 ± 0.011,1 ± 0.16,1.09 ± 0.028
CNS(=O)(=O)c1ccc(NC(=O)c2ccccc2C(=O)O)cc1,1.03 ± 0.098,1.04 ± 0.042,1.04 ± 0.072,0.967 ± 0.013,1.085 ± 0.0071
NCCOB(c1ccccc1)c1ccccc1,0.968 ± 0.037,0.933 ± 0.042,0.96 ± 0.0071,1.135 ± 0.0071,1.04
CCC1=C[C@@H]2CN(C1)Cc1c([nH]c3ccccc13)[C@@](C(=O)OC)(c1cc3c(cc1OC)N(C)[C@H]1[C@@](O)(C(=O)OC)[C@H](OC(C)=O)[C@]4(CC)C=CCN5CC[C@]31[C@@H]54)C2,1 ± 0.11,0.544 ± 0.17,1.12 ± 0.11,0.911 ± 0.13,0.892 ± 0.12
CCN1CCCC(OC(=O)C(c2ccccc2)c2ccccc2)C1 (stereo not given),0.981,1.01,0.953 ± 0.025,0.941 ± 0.076,1.01 ± 0.07
Cc1oc(=O)c2c(O)cccc2c1CO [8-Hydroxy-4-hydroxymethyl-3-methyl-isocumarin],0.926 ± 0.032,0.925 ± 0.027,0.98 ± 0.021,1.01 ± 0.13,0.993 ± 0.0099
